PLK1 PBD block: blocks phosphopeptide binding to human PLK1 polo-box domain. P53350. Plk1 PBD binding of FITC phosphopeptide, fluorescence polarization. Potency, µM, for inactives: max response, negative = inhibition, most hits filed as inhibitors. actives 2.8% (n = 360,000); further: series mostly up to about 57 µM; on the % scale 0 is the no-effect control and ±100 the full control effect; nearly all actives have a fitted effect of over 65% in size
G9a inh: inhibitors of human histone lysine methyltransferase G9a; Q96KQ7; G9a H3K9 monomethylation, AlphaScreen, 2 h; Potency, µM (titrated, usually from 102 µM), inactives show at the top dose activity, negative = inhibition, hits mostly inhibitors; actives 8.8% (n = 350,000); AID 504332; further: on the % scale 0 is the no-effect control and ±100 the full control effect; nearly all actives have a fitted effect of over 75% in size
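Compounds were preincubated with 20 nM G9a for 15 min, after which biotinylated H3K9 peptide (500 nM) and SAM (20 uM) started a 2 h room-temperature reaction. Monomethylated product was quantified by antibody-based AlphaScreen chemiluminescence.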
JMJD2A Tudor inh: inhibitors of human JMJD2A Tudor domain; O75164; AlphaScreen JMJD2A-Tudor / H3K4me3 peptide binding; Potency, µM (series often up to 114 µM), inactives show top-dose activity change, negative = inhibition, most hits filed as inhibitors; actives 4.4% (n = 390,000); AID 504339; further: on the % scale 0 is the no-effect control and ±100 the full control effect; nearly all actives have a fitted effect of over 50% in size
HP1b binding inh: inhibitors of HP1-beta chromodomain binding to methylated histone tails. P83916. AlphaScreen HP1-beta / biotin-H3K9me3 peptide binding. Potency, µM (top dose mostly 114 µM), for inactives: at the highest dose activity change, negative = inhibition, usual class: inhibitors. actives 0.56% (n = 390,000). AID 540317; further: nearly all actives have a fitted effect of over 70% in size
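AlphaScreen: HP1-beta (50 nM) preformed 30 min with biotin-H3(1-18)K9me3 peptide (50 nM) in PBS pH 7.4, 0.01% Tween-20. Compound added for 30 min at RT, then streptavidin donor/nickel chelate acceptor beads (10 ug/mL) for 30 min.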
12-LOX inh: ALOX12 (human) lipoxygenase inhibition; P18054; purified 12hLO, xylenol orange hydroperoxide absorbance; Potency, µM (series often up to 108 µM), for inactives: at the top dose activity change, negative = inhibition, actives largely listed as inhibitors; actives 1.1% (n = 580,000); further: on the % scale 0 is the no-effect control and ±100 the full control effect
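Hydroperoxide product was detected by ferrous iron/xylenol orange as the 573 to 405 nm absorbance ratio. Arachidonic acid at 40 uM (final) was turned over for 30 min at room temperature by 150 nM human 12hLO, pH 7.0 Hepes buffer, after 15 min compound preincubation.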
BAZ2B block: blocks human BAZ2B; AlphaScreen BAZ2B-H3K14Ac peptide displacement; Potency, µM (doses to about 114 µM), for the others: at the top dose activity change, negative = inhibition, usual class: inhibitors; actives 4.4% (n = 360,000); further: on the % scale 0 is the no-effect control and ±100 the full control effect; nearly all actives have a fitted effect of over 60% in size
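BAZ2B 50 nM plus b-H3(5-23)K14Ac 50 nM, PBS pH 7.4/0.01% Tween-20, 30 min RT; compound added (max 110 uM), 30 min RT; streptavidin donor/Ni-chelate acceptor beads 10 ug/mL final, 20 min dark; AlphaScreen read.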
* marks the source's active call; other numbers are inactive results; i = inactive; u = inconclusive; x = no result shown; [ ] = dose if it differs, or a comment. Shown are actives, neighbours in structure and some others; about 9% of the full set was active somewhere. The call rests on the fitted dose curve; in most records, active means well fitted curve in the direction sought with a large enough effect; inconclusive means small, poorly fitted or top-dose-only effect, or another doubt; inactive means no such curve, though single readings can be large; an effect the other way counts as inactive or inconclusive. Potency means the concentration at half of the fitted maximal effect.

SMILES	PLK1 PBD block	G9a inh	JMJD2A Tudor inh	HP1b binding inh	12-LOX inh	BAZ2B block
Cc1cc2cc(CNC(=S)NC3CCCCC3)ccc2n1C	-6%	-2%	-30%	25%	u	x
OCc1ccnc2c(O)cccc12	2%	-7%[2.33 µM]	13µM*	-4%	-19%	1.4µM*
Cc1ccc2[nH]c3c(c2c1)CN(C(=O)CN1CCN(c2cccc(C)c2C)CC1)CC3	-18%	u	56µM*	-18%	40µM*	35µM*
O=C1/C(=C/c2ccc([N+](=O)[O-])cc2)CCC1C1CCCC1 (configuration not stated)	-14%	u	u	-11%	8%	-19%
Cc1ccc2c(c1)C(c1ccncc1)=NNC(c1ccccc1)=N2	21µM*	15%	-25%	-19%	-4%	-20%
CCOC(=O)c1c(-c2ccc(C)cc2)csc1NC(=O)c1cc(=O)c2cc(Cl)ccc2o1	x	14%[59 µM]	-5%	51%	-6%	20%
Cc1cc([N+](=O)[O-])nn1CC(=O)Nc1sc2c(c1C(N)=O)CCCC2	-27%	32µM*	-25%	-17%	-29%	-26%
COc1ccc(C(=O)N2CCc3cc(OC)c(OC)cc3C2)cc1OC	-1%	-39%	1%	26%	-25%	3%
CCC(=O)Nc1nnc(S(=O)(=O)N(C)Cc2ccco2)s1	27µM*	14%	u	19%	-3%	-9%
Cc1ccc2nc(Cl)c3cc(C(=O)NCCCN4CCCC4)sc3c2c1	-4%	50µM*	-32%	17%	1%	-3%
Cc1ccc(CSCC2Nc3ccc(C(=O)N4CCN(c5cccc(C)c5)C(C)C4)cc3NC2=O)cc1 (configuration not stated)	x	7.1µM*	x	x	x	-30%[57.1 µM]
C#CCOCCOCCOCCNc1nc(N2CCN(C(=O)Cn3cc(CCO)nn3)CC2)nc(N2CCN(C(=O)Cn3cc(CCO)nn3)CC2)n1	-2%	x	-10%	31%	u	x
O=[N+]([O-])c1ccc(N2N=C(c3ccco3)CC2c2ccccc2)cc1 (configuration not stated)	-14%	7.9µM*	-28%	-15%	u	u
CCn1c2c(c(=O)n3ncc(C(=O)Nc4ccc(OC(F)(F)F)cc4)c13)CN(Cc1ccc(OC)cc1)CC2	x	13µM*	-11%	22%[57 µM]	u	-5%
O=S(=O)(c1ccccc1)c1nc(Nc2ccccc2N2CCOCC2)sc1Cl	u	25µM*	32µM*	u	u	-37%
CCOC(=O)NCC(C#CCN(CC)CC)N(CC)CC (configuration not stated)	-3%	9%[12.7 µM]	4%	20%	0%	10%
COc1ccc(NC(=O)CC(c2ccc(F)cc2)c2ccc(OC(C)C)cc2)cc1 (configuration not stated)	-3%	u	16%	26%	-18%	3%
COCCN=c1scc(-c2cc(OC)ccc2OC)n1/N=C/c1c[nH]c2ccccc12	4%	10µM*	40µM*	u	u	11µM*
O=C(COc1ccc(F)cc1)N/N=C/c1cccc2cccnc12	-2%	x	89µM*	36%	i	x
Cc1cccc(C)c1OCc1n[nH]c(=S)o1	-8%	2.2µM*	-28%	42%	45µM*	-3%
O=C(NCC1CCCO1)c1cccc(Oc2ccccc2)c1 (configuration not stated)	-4%	2%	3%	32%	u	0%
CN(CCc1ccccn1)Cc1ccc(Cl)cc1Cl	2%	-20%[0.0925 µM]	20µM*	u	u	50µM*
CCC(C)Nc1nc(N)c([N+](=O)[O-])c(NCc2ccccc2)n1 (configuration not stated)	30µM*	-23%	56µM*	u	-20%	u
Nc1nn(Cc2ccc(Cl)cc2Cl)cc1Cl	x	x	x	x	-22%	x
Fc1ccc(OCc2nnc3sc(COc4ccccc4)nn23)cc1	x	x	x	x	33%	x
O=C(NCC1(O)CCCNCC1)C1(c2ccc(Cl)cc2)CCC1 (configuration not stated)	x	x	x	x	-29%	x
O=[N+]([O-])c1ccc(N2CCN(c3ccccc3F)CC2)c(S(=O)(=O)N2CCOCC2)c1	-10%	20µM*	u	6%	-18%	-9%
CCOc1cccc(OCCOCCNC(C)(C)C)c1	0%	14µM*	22µM*	-51%	u	45µM*

Screening results from PubChem BioAssay.
